Bioassay records (PubChem)
Tau FP inhib: blocks human tau fibril formation measured by polarization. P10636. K18 P301L tau heparin fibrillization, Alexa594 FP, 6 h. Potency, µM (top dose mostly 57.7 µM), for inactives: top-dose activity, negative = inhibition, usual class: inhibitors. 0.39% of 280,000 active; active = well fitted curve in the direction sought with a large enough effect; inconclusive = small, poorly fitted or top-dose-only effect, or another doubt; inactive = no such curve, though single readings can be large; an effect the other way counts as inactive or inconclusive; also: nearly all actives have a fitted effect of over 55% in size
Target sequence (P10636 561-689 P618L limits assumed): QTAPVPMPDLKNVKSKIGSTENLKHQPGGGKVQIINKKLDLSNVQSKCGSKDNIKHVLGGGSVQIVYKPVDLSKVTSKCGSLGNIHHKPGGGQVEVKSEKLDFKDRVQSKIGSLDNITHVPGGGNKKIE
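Quantitative HTS format: compounds meet 15 uM recombinant K18 P301L tau and Alexa 594-tau tracer in 100 mM sodium acetate pH 7; 20 uM heparin triggers fibrillization at 37 C over 6 hr; FP gives the signal.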
Tau fibril ThT: inhibitors of human tau fibril formation, thioflavin T binding | P10636 | recombinant tau K18 P301L, heparin-induced fibrillization, ThT fluorescence | Potency, µM (top dose mostly 57.4 µM), for the others: top-dose activity, negative = inhibition, hits mostly inhibitors | 2.1% of 270,000 active | AID 1460; active = well fitted curve in the direction sought with a large enough effect; inconclusive = small, poorly fitted or top-dose-only effect, or another doubt; inactive = no such curve, though single readings can be large; an effect the other way counts as inactive or inconclusive; also: nearly all actives have a fitted effect of over 55% in size
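ThT emission at 510 nm, taken 1 hr after adding 30 uM dye, quantifies aggregates formed when 20 uM heparin acts on human tau K18 P301L for 6 hr at 37 C.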
HPGD block: HPGD (human) dehydrogenase inhibition; P15428; purified HPGD, NADH fluorescence kinetic, PGE2 substrate; 4.3% of 150,000 active; AID 894; Potency, µM, without a hit: top-dose activity change, negative = inhibition, usual class: inhibitors
Target sequence (P15428 whole entry, looked up): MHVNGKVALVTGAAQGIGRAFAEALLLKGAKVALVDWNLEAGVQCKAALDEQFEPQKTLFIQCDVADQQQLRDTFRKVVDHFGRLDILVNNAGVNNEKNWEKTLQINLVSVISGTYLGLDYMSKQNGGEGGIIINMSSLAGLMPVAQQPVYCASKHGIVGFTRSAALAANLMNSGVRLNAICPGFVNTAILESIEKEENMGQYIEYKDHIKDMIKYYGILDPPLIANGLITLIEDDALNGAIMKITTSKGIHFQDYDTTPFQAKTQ
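NADH formation kinetics: reaction with 30 uM PGE2 and 1 mM NAD+ (final), 20 nM enzyme, Tris-HCl pH 8 with Tween 20, after 15 min compound preincubation at room temperature. Fluorescence change, last versus first of five reads.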
Tau fluor cs: counter-screen for tau fibril formation inhibitors | tau K18 P301L Alexa594 fluorescence, heparin fibrillization | Potency, µM (series often up to 57.7 µM), inactives show at the highest dose activity change, negative = decrease | 0.93% of 280,000 active | AID 1463; active = well fitted curve in the direction sought with a large enough effect; inconclusive = small, poorly fitted or top-dose-only effect, or another doubt; inactive = no such curve, though single readings can be large; an effect the other way counts as inactive or inconclusive; also: nearly all actives have a fitted effect of over 55% in size
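Human tau K18 P301L (15 uM unlabeled, 0.24 uM Alexa 594-labeled) in 100 mM sodium acetate pH 7 with 20 uM heparin, 6 hr at 37 C. ThT 30 uM added, 1 hr ambient; Alexa 594 FP and total fluorescence read at 555/632 nm.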
KDM4E inh: blocks human JMJD2E demethylase activity; B2RXH2; Potency, µM (top dose mostly 57.1 µM), inactives show top-dose activity change, negative = inhibition, most hits filed as inhibitors; JMJD2E catalytic domain, FDH-coupled NADH fluorescence (FDH is formaldehyde dehydrogenase); 1.6% of 230,000 active;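 also: 0% = wells with enzyme and -100% = buffer wells without enzyme; nearly all actives have a fitted effect of over 50% in size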
Target sequence (B2RXH2 1-337 limits assumed): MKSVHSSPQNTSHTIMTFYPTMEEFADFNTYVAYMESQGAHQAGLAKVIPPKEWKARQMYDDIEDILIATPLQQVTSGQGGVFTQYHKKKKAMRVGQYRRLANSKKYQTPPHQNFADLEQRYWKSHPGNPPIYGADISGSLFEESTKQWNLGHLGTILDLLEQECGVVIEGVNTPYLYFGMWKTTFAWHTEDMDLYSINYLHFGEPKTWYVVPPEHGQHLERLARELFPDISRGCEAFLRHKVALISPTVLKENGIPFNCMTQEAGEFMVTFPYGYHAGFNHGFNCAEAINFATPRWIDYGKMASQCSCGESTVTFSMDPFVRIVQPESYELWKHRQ
ALDH1A1 block: blocks purified human ALDH1A1 activity | 7.3% of 220,000 active | AID 1030 | P00352 | Potency, µM (highest dose often 75.3 µM), inactives show at the top dose activity, negative = inhibition, actives largely listed as inhibitors | Purified ALDH1A1, NADH fluorescence, propionaldehyde substrate;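 also: plate controls were no enzyme wells and a reference inhibitor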
An asterisk follows results filed as active; ? = inconclusive; nt = no result given; [ ] = another dose, or the depositor's remark. The list is not random: actives were taken first. Their share in the collection is about 9.9%. Unless noted, calls follow the shape of the dose curve; as a rule, active = well fitted inhibition curve with a large enough effect (not every such curve was filed as active); inconclusive = small, poorly fitted or top-dose-only effect, or another doubt; inactive = no such curve, though single readings can be large or run the other way. Unless noted, % is scaled to controls: 0 for no effect and ±100 for the full control effect; potency is read from the fitted curve at half-maximal effect.

SMILES | Tau FP inhib | Tau fibril ThT | HPGD block | Tau fluor cs | KDM4E inh | ALDH1A1 block
Nc1nn(-c2ccccc2)c(N)c1N=Nc1ccc2c(c1)OCO2 | 3% | 1.8µM* | -11% | ? | -3% | 4%
Nc1ccc(Oc2ccc3c(c2)C(=O)N(CC2CCCO2)C3=O)cc1 (stereo not given) | -1% | -7% | nt | -15% | 11% | 28µM*
COc1ccc(CCNC(=O)c2ccc(Cn3c(=O)c4ccccc4n(Cc4cccc(Cl)c4)c3=O)cc2)cc1OC | -13% | -6% | nt | -21% | nt | nt
CCOc1ccc(/C=N/OCC(=O)NCc2ccc3c(c2)OCO3)cc1OC | -1% | -10% | nt | -10% | -9% | 10%
ONC(=Nc1ccc(Cl)cc1)c1ccccc1 | -5% | 6% | -3% | -7% | -3% | 0%
Nc1ncn([C@H]2O[C@@H](CO)[C@@H](O)[C@@H]2O)c(=O)n1 | nt | nt | -1% | nt | -4%[25.5 µM] | -3%[20.9 µM]
CN(C)c1ccc(/C=C/c2cccc[n+]2[O-])cc1 | 2% | -4% | nt | -4% | -6% | nt
CCOc1ccc(C)cc1S(=O)(=O)n1ccc(C)n1 | 1% | -3% | 0% | 3% | -1% | -4%
COc1c(Cl)cc(-c2noc(C)c2C(=O)NCc2ccc3c(c2)OCO3)cc1Cl | -13% | -8% | -6% | -29% | -3% | 0.71µM*
CCCCCCC(=O)NNC(=O)CC(=O)Nc1ccccc1C(=O)O | -1% | -2% | -9% | -1% | 0% | 4%
Cc1ccccc1-n1c(C)cc(/C=N/Nc2ccc([N+](=O)[O-])cn2)c1C | 3% | 4.5µM* | -16% | ? | -10% | ?
COc1ccccc1CN=C1NC(=O)C(CC(=O)Nc2ccc(C(C)=O)cc2)S1 (stereo not given) | -2% | -5% | nt | -9% | 1% | nt
Cc1cc(C)n(CCC(=O)N/N=C/c2ccc(Br)c([N+](=O)[O-])c2)n1 | 0% | ? | nt | -23% | -1% | nt
CC1=NN(c2ccccc2)C(=O)/C1=C\c1cc(C)n(-c2cccnc2)c1C | -8% | ? | nt | -20% | 0% | nt
C=CCC(C)(O)C#Cc1ccccc1 (stereo not given) | ? | 3% | -11% | 3% | -1% | 5%
CN1CCN(C(=O)c2ccc3c(=O)n(Cc4ccc(Cl)cc4)c(=S)[nH]c3c2)CC1 | -3% | -5% | -19% | -18% | -2% | 22µM*
CC(C)c1ccc(NC(=O)CCn2c(=O)c3cccn3c3ccccc32)cc1 | 7% | -14% | nt | -13% | nt | nt
Cc1cc(/C=N/Nc2ncnc(N)c2[N+](=O)[O-])c(C)n1-c1ccccc1 | 5% | ? | nt | -12% | -22% | nt
O=C1N=C(c2ccccc2)S/C1=C\c1cccs1 | ? | 7.9µM* | 5.6µM* | ? | 0% | 3.5µM*
CCN1C(=O)c2ccccc2S(=O)c2ccc(C(=O)N3CCN(C(=O)c4ccco4)CC3)cc21 (stereo not given) | 7% | -4% | -6% | -4% | 1% | 8.9µM*
CC(C)c1ccc(S(=O)(=O)/N=C2/C=CC(=O)c3ccccc32)cc1 | ? | 28µM* | nt | ? | -29% | 25µM*
COc1ccc(OC)c(/C=C(/C#N)c2nc(-c3ccc(-c4ccccc4)cc3)cs2)c1 | -5% | -12% | nt | -1% | nt | nt
c1ccc(-c2nc(NCc3cccnc3)c3ccccc3n2)cc1 | -11% | 14% | -4% | -23% | -4% | ?
O=C(COC(=O)C1CCN(S(=O)(=O)c2cc([N+](=O)[O-])ccc2Cl)CC1)Nc1ncc(Cl)cc1Cl | -3% | ? | ? | ? | 1% | 6.3µM*
CC(=O)c1ccc(NC(=S)Nc2ccc(N3CCOCC3)cc2)cc1 | -5% | ? | nt | ? | ? | 22µM*
SMILES | Tau FP inhib | Tau fibril ThT | HPGD block | Tau fluor cs | KDM4E inh | ALDH1A1 block
CCOC(=O)C(N)CSC1CC(=O)N(c2ccc(C(=O)OC)cc2)C1=O (stereo not given) | -9% | -12% | -10% | -10% | 5% | 7.1µM*
COc1ccc(NC(=O)CC2SC(=Nc3ccccc3)NC2=O)c(OC)c1 (stereo not given) | 5% | -3% | -5% | 5% | 7% | -5%
Cc1ccnc(NC(=O)CCC(=O)N(CC(=O)NCCc2ccccc2)Cc2ccco2)c1 | 2% | 11% | -7% | 2% | 0% | 7.9µM*
Cc1ccc(S(=O)(=O)N(C)C)cc1NC(=S)N1CCc2ccccc21 | 2% | -4% | nt | -5% | -9% | 25µM*
Cc1cccc(Cc2c(C)nc3nc(SCC(=O)NCc4ccco4)nn3c2C)c1 | -5% | -16% | 16µM* | -4% | -2% | 25µM*
COC(=O)c1sccc1NC(=O)Cc1ccc(OC)cc1 | -8% | -1% | -7% | -6% | 2% | -6%
N#Cc1cc2c(nc1SCC1COc3ccccc3O1)CCC2 (stereo not given) | ? | -16% | 25µM* | -30% | -27% | ?
COc1ccc(C)cc1NC(=O)c1cc(S(=O)(=O)N2CCCCC2)c[nH]1 | 10% | -3% | nt | -26% | nt | nt
O=C(C1CCC(CNc2c(N3CCCCC3)c(=O)c2=O)CC1)N1CCCCC1 (stereo not given) | -4% | 1% | 0.4µM* | -7% | 9% | -1%
N#C/C(=C\c1ccc(N2CCOCC2)o1)c1nc2ccccc2[nH]1 | -11% | 7.9µM* | -14% | ? | ? | ?
Cc1c(C(=O)N2CCCCC2)sc(NC(=O)C2CC2)c1C#N | 7% | 4% | 14µM* | 5% | 5% | -6%
COc1ccc(C(=O)Nc2ccccc2C(=O)N2CCCCC2C)cc1 (stereo not given) | 1% | -5% | nt | -5% | -4% | 2%
C=CCOC(=O)NC(c1ccc(F)c(F)c1)C(C(=O)CCl)C(=O)OC (stereo not given) | ? | -15% | -22% | -18% | 9% | 10µM*
CCOC(=O)c1ccccc1NC(=O)CC1SC(=NC)N(C)C1=O (stereo not given) | -6% | -9% | -6% | -7% | ? | 1%
C[C@@H](C(=O)N[C@@H](CO)Cc1ccccc1)[C@@H]1C[C@@]1(C)[C@@H](NC(=O)OCc1ccccc1)c1ccccc1 | 8% | -11% | -4% | -7% | -3% | 3%
CO/N=C\Cc1oc(=O)c(NC(=O)c2ccccc2)cc1C(=O)OC | ? | ? | -11% | -29% | ? | 22µM*
COC(=O)N1CCC[C@@]2(CCN(Cc3nccs3)C2)C1 | nt | nt | 1% | nt | nt | 8%
CN(C)CCN(C(=O)c1ccc(N2C(=O)CCC2=O)cc1)c1nc2cc3c(cc2s1)OCCO3 | -5% | ? | nt | -13% | -20% | 28µM*
Cc1nc(N)sc1N=Nc1ccc(F)cc1 | 11% | 8.9µM* | -16% | ? | -9% | -4%
CCC(C)C(=O)Nc1nc2c(s1)C(=O)CC(C)(C)C2 (stereo not given) | -3% | -5% | -24% | -7% | 2% | 16µM*
Oc1c(C(c2ccco2)N2CCOCC2)sc2ncnn12 (stereo not given) | -11% | ? | -24% | -15% | ? | 14µM*
Cc1cc2oc(=O)cc(-c3ccccc3)c2c(C)c1-c1sccc1C=O | 4%[81.3 µM] | ? | 40µM* | ? | nt | ?
